# Results as given in the supplement of paper PMC4466140.
# Molecular target: AgAbp1
# Experiment: SPOT peptide array binding signal intensity (averaged, normalized) (arbitrary units (background-subtracted, floor 0; scale differs between SH3 domains)); higher = stronger binding of the SH3 domain to the peptide
# Method in brief: (§1)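 GST-SH3 fusions from four yeast species, purified on glutathione Sepharose, were incubated at 10 μg/ml overnight at 4°C on membranes of synthetic 15-mer peptides in which cysteines were replaced with serines. Binding signal is the normalized, background-subtracted spot intensity averaged over replicates, in domain-specific arbitrary units.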
row,Binder,SPOT peptide array binding signal intensity
1,MAMRPIPPLPTESEY,9

# Molecular target: AgBbc1
# Experiment: as above
# Method in brief: as §1
row,Binder,SPOT peptide array binding signal intensity
1,MAMRPIPPLPTESEY,8

# Molecular target: AgBem1-D1
# Experiment: as above
# Method in brief: as §1
row,Binder,SPOT peptide array binding signal intensity
1,MAMRPIPPLPTESEY,155

# Molecular target: AgBzz1-D1
# Experiment: as above
# Method in brief: as §1
row,Binder,SPOT peptide array binding signal intensity
1,MAMRPIPPLPTESEY,7

# Molecular target: AgBzz1-D2
# Experiment: as above
# Method in brief: as §1
row,Binder,SPOT peptide array binding signal intensity
1,MAMRPIPPLPTESEY,≤ 0

# Molecular target: AgCyk3
# Experiment: as above
# Method in brief: as §1
row,Binder,SPOT peptide array binding signal intensity
1,MAMRPIPPLPTESEY,13

# Molecular target: AgFus1
# Experiment: as above
# Method in brief: as §1
row,Binder,SPOT peptide array binding signal intensity
1,MAMRPIPPLPTESEY,55.5

# Molecular target: AgHof1
# Experiment: as above
# Method in brief: as §1
row,Binder,SPOT peptide array binding signal intensity
1,MAMRPIPPLPTESEY,87.8

# Molecular target: AgHse1
# Experiment: as above
# Method in brief: as §1
row,Binder,SPOT peptide array binding signal intensity
1,MAMRPIPPLPTESEY,38

# Molecular target: AgLsb1
# Experiment: as above
# Method in brief: as §1
row,Binder,SPOT peptide array binding signal intensity
1,MAMRPIPPLPTESEY,230

# Molecular target: AgLsb4
# Experiment: as above
# Method in brief: as §1
row,Binder,SPOT peptide array binding signal intensity
1,MAMRPIPPLPTESEY,1930

# Molecular target: AgMyo5
# Experiment: as above
# Method in brief: as §1
row,Binder,SPOT peptide array binding signal intensity
1,MAMRPIPPLPTESEY,≤ 0

# Molecular target: AgNbp2
# Experiment: as above
# Method in brief: as §1
row,Binder,SPOT peptide array binding signal intensity
1,MAMRPIPPLPTESEY,81

# Molecular target: AgRvs167
# Experiment: as above
# Method in brief: as §1
row,Binder,SPOT peptide array binding signal intensity
1,MAMRPIPPLPTESEY,308

# Molecular target: AgSho1
# Experiment: as above
# Method in brief: as §1
row,Binder,SPOT peptide array binding signal intensity
1,MAMRPIPPLPTESEY,353

# Molecular target: AgSla1-D1-D2
# Experiment: as above
# Method in brief: as §1
row,Binder,SPOT peptide array binding signal intensity
1,MAMRPIPPLPTESEY,2

# Molecular target: AgSla1-D3
# Experiment: as above
# Method in brief: as §1
row,Binder,SPOT peptide array binding signal intensity
1,MAMRPIPPLPTESEY,≤ 0

# Molecular target: CaAbp1-D1
# Experiment: as above
# Method in brief: as §1
row,Binder,SPOT peptide array binding signal intensity
1,MAMRPIPPLPTESEY,35

# Molecular target: CaAbp1-D2
# Experiment: as above
# Method in brief: as §1
row,Binder,SPOT peptide array binding signal intensity
1,MAMRPIPPLPTESEY,79

# Molecular target: CaBbc1
# Experiment: as above
# Method in brief: as §1
row,Binder,SPOT peptide array binding signal intensity
1,MAMRPIPPLPTESEY,32

# Molecular target: CaBem1-D1
# Experiment: as above
# Method in brief: as §1
row,Binder,SPOT peptide array binding signal intensity
1,MAMRPIPPLPTESEY,71

# Molecular target: CaBzz1-D1
# Experiment: as above
# Method in brief: as §1
row,Binder,SPOT peptide array binding signal intensity
1,MAMRPIPPLPTESEY,54

# Molecular target: CaBzz1-D2
# Experiment: as above
# Method in brief: as §1
row,Binder,SPOT peptide array binding signal intensity
1,MAMRPIPPLPTESEY,39

# Molecular target: CaCyk3
# Experiment: as above
# Method in brief: as §1
row,Binder,SPOT peptide array binding signal intensity
1,MAMRPIPPLPTESEY,12

# Molecular target: CaFus1
# Experiment: as above
# Method in brief: as §1
row,Binder,SPOT peptide array binding signal intensity
1,MAMRPIPPLPTESEY,226

# Molecular target: CaHof1
# Experiment: as above
# Method in brief: as §1
row,Binder,SPOT peptide array binding signal intensity
1,MAMRPIPPLPTESEY,10

# Molecular target: CaHse1
# Experiment: as above
# Method in brief: as §1
row,Binder,SPOT peptide array binding signal intensity
1,MAMRPIPPLPTESEY,186

# Molecular target: CaLsb1
# Experiment: as above
# Method in brief: as §1
row,Binder,SPOT peptide array binding signal intensity
1,MAMRPIPPLPTESEY,11

# Molecular target: CaLsb4
# Experiment: as above
# Method in brief: as §1
row,Binder,SPOT peptide array binding signal intensity
1,MAMRPIPPLPTESEY,1410

# Molecular target: CaMyo5
# Experiment: as above
# Method in brief: as §1
row,Binder,SPOT peptide array binding signal intensity
1,MAMRPIPPLPTESEY,35.2
